Results on 39 compounds are retold here after PubChem BioAssay.

Active and inactive are the calls of the source. The rule behind the calls is not given here.

Sequence of L-lactate dehydrogenase (Plasmodium falciparum (isolate CDC / Honduras)) (Q27743 whole entry, looked up): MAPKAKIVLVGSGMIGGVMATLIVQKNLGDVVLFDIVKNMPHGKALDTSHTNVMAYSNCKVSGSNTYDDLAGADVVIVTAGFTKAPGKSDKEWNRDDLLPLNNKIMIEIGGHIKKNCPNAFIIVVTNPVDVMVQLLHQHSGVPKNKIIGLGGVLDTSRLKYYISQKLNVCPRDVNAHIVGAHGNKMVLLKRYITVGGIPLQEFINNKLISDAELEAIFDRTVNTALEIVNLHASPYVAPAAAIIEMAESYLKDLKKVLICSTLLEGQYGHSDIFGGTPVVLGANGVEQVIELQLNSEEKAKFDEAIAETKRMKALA

One test has as its target L-lactate dehydrogenase (Plasmodium falciparum (isolate CDC / Honduras)) (UniProt Q27743). Description: PfLDH activity inhibition – cell lysate, 3D7 strain, counter-screen for P. falciparum growth inhibition project (AID 2304).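 Note: 0% = vehicle and 100% = reference inhibitor.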 The following applies: P. falciparum 3D7 crude extract, LDH APAD/NBT absorbance; at 2 µM; stronger effect = higher value. A general note: Counterscreens check selectivity or assay interference.
For orientation: inhibition means the change of the read-out against control, counted positive when it falls. In the case of `OCC1CCN(Cc2ccc(-c3ccc(-c4nc5ccc(F)cc5[nH]4)cc3)cc2)CC1`, the inhibition was -1% (inactive).

Turning to `COc1cc(NC(=O)Nc2ccc([N+](=O)[O-])cc2OC)c(OC)cc1Cl`, the inhibition was 3% (inactive).

Regarding `COc1cc(C)nc2ccc(NC(=O)Nc3ccc4nc(C)cc(OC)c4c3)cc12`, the inhibition was -7% (inactive).

For `CC(C)C[C@H](NC(=O)c1cccc(F)c1)C(=O)N[C@H](/C=N/NC(=O)c1ccccc1)CCc1ccccc1`, the inhibition is 2% (inactive).

As to `Nc1ccn([C@@H]2O[C@H](COC(c3ccccc3)(c3ccccc3)c3ccccc3)[C@@H](O)[C@@H]2O)c(=O)n1`, the inhibition is 1% (inactive).

For the compound `N#Cc1ccc2c(c1)CCN(CCC1CCC(NC(=O)c3cc4ccc(Cl)cc4[nH]3)CC1)C2` (stereo not drawn), the inhibition is -3% (inactive).

With `Cc1cccc(-c2nc(Nc3ccncc3)c3ccc([N+](=O)[O-])cc3n2)n1`, the inhibition was -1% (inactive).

For `CC(C)C[C@H](NC(=O)c1ccc(OCCN2CCOCC2)cc1)C(=O)N[C@H](/C=N/NC(=O)OC(C)(C)C)CCc1ccccc1`, the inhibition is -4% (inactive).

In the case of `CC(C)CCNC(=O)C1Cc2c([nH]c3cc(Br)ccc23)C2(CCN(Cc3ccccc3)CC2)N1` (stereo not drawn), the inhibition was -5% (inactive).

In the case of `O=C(/C=C/c1ccc(Cl)c(Cl)c1)N1CCN(C(=O)Nc2ccc(F)c(Cl)c2)CC1`, the inhibition is -6% (inactive).

Turning to `COc1ccc(CCN2CC[C@H](Nc3nc(-c4ccc(F)c(F)c4)nc4ccccc34)C2)cc1S(N)(=O)=O`, the inhibition is -8% (inactive).

Take `O=[N+]([O-])c1cccc(NC(=S)N2CCCN(Cc3ccc(F)cc3F)CC2)c1`: the inhibition is -1% (inactive).

With `N#Cc1ccc(NC(=NC2CCCc3ccccc32)Nc2ccc(-c3ccccc3)cc2)c(O)c1` (stereo not drawn), the inhibition was 3% (inactive).

On to `Fc1cccc(COc2ccc(-n3ccc4c(NCCCn5ccnc5)ncnc43)cc2Cl)n1`, for which the inhibition was -2% (inactive).

As to `Cc1ccc(Nc2nccc(Nc3ccc4c(C)[nH]nc4c3)n2)cc1F`, the inhibition was 4% (inactive).

In the case of `CCCC(CC)n1ccc2c3c(N)nc(N)nc3ccc21` (stereo not drawn), the inhibition is 0% (inactive).

As to `COc1ccc2nccc([C@@H](O)CN3CCC(NC(=O)c4ccc(Cl)c([N+](=O)[O-])c4)CC3)c2c1`, the inhibition is -1% (inactive).

As for `COc1ccc2nc(C)cc(Nc3ccc(Oc4ccc5ccccc5c4)c(Cl)c3)c2c1`, the inhibition is 3% (inactive).

Turning to `Cc1cc(F)ccc1Nc1nc(N(C)c2ccccc2)c2cc(OCCCN(C)C)ccc2n1`, the inhibition was 4% (inactive).

Turning to `O=[N+]([O-])c1cc2c(cc1C=NNc1nc(Nc3ccccc3)nc(Nc3ccccc3)n1)OCO2`, the inhibition was -2% (inactive).

Turning to `Cn1c(=O)c2nc(-c3ccc(Cl)cc3)nnc2n(CCCC#N)c1=O`, the inhibition was 6% (inactive).

Regarding `CCOC(=O)c1c(-c2ccccc2)[nH]c2c(sc3ccccc32)c1=O`, the inhibition is -5% (inactive).

Consider `CCCC1N=C(N)N=C(N)N1c1cccc(C(F)(F)F)c1` (stereo not drawn), for which the inhibition was 5% (inactive).

As to `Cc1cccc(CNc2nc(C)cc(N[C@@H](Cc3ccccc3)C(=O)NCCOc3ccccc3)n2)c1`, the inhibition was 1% (inactive).

For the compound `Fc1ccc(Nc2ccnc3cc(-c4ccc(CNCCN5CCOCC5)o4)ccc23)c(Cl)c1`, the inhibition is -1% (inactive).

On to `CCNc1cc(C(=O)N[C@@H](Cc2ccccc2)[C@H](O)CNC2CCC(C(C)(C)C)CC2)cc(N2CCCC2=O)c1` (stereo partly drawn), for which the inhibition was -3% (inactive).

On to `Cc1ccc(-c2nnc(-c3ccc(C(=O)NC4CCN(Cc5ccc(C#N)cc5)CC4)cc3)o2)cc1Br`, for which the inhibition is -5% (inactive).

`O=C(Nc1cc(F)cc(F)c1)N1CCOC(CCN2CCC3(CCc4ccccc43)CC2)(c2ccc(Cl)c(Cl)c2)C1` (stereo not drawn): the inhibition was 4% (inactive).

For `CCCC(CNCc1cccc(I)c1)CNc1cc(=O)c2ccccc2[nH]1` (stereo not drawn), the inhibition was 7% (inactive).

With `COc1ccc2nccc([C@@H](O)CN3CC[C@H](NCc4nc5c(cc4F)SCC(=O)N5)[C@H](F)C3)c2c1`, the inhibition was -4% (inactive).

For `Cc1ccc(F)c(C(=O)Nc2cccc(-c3nn4ccccc4c3-c3ccnc(Nc4cccc(F)c4)n3)c2)c1F`, the inhibition is 6% (inactive).

Take `Cc1cc(C(=O)OCC(N)=O)c(C)n1-c1ccc(F)cc1`: the inhibition was 1% (inactive).

`Cc1cccc2[nH]c(-c3ccc(-c4cccc(CNCCN(C)C)c4)cc3)nc12`: the inhibition was 0% (inactive).

Consider `CNC(=O)c1ccccc1Nc1nc(Nc2cccnc2)ncc1C`, for which the inhibition is 1% (inactive).

Take `CCCOc1ccc(C(F)(F)F)cc1NC(=O)c1nc2nc(C)cc(C)n2n1`: the inhibition was -4% (inactive).

With `COc1ccc2ncc(F)c(CCN3C[C@H](CNCc4ccc5oc(=O)ccc5c4)[C@H](O)C3)c2n1`, the inhibition was 3% (inactive).

Regarding `CC(Oc1ccc(Cl)cc1)C(=O)Nc1cc(C(F)(F)F)ccc1-n1cncn1` (stereo not drawn), the inhibition was 2% (inactive).

For the compound `Cc1ncc(CN2CCC(C(=O)Nc3ccc(-c4nc5ccccc5o4)cc3)CC2)s1`, the inhibition is 1% (inactive).

As for `CC(C)(CNC(=O)[C@@H]1CCCN(CCOc2ccc(Cl)cc2)C1)c1nc(-c2ccc(Cl)c(O)c2)c(-c2ccncc2)[nH]1`, the inhibition was -7% (inactive).

Test system in a further test: not listed separately
The test can be described thus: inhibition of 3D7 malaria parasite growth – strain 3D7 (AID 2306).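 Note: 0% = DMSO wells and 100% = chloroquine plus artemisinin control wells.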 The conditions noted are these: P. falciparum 3D7 erythrocytic growth, LDH absorbance, 72 h; at 2 µM; stronger effect = higher value.
For `OCC1CCN(Cc2ccc(-c3ccc(-c4nc5ccc(F)cc5[nH]4)cc3)cc2)CC1`, the growth inhibition was 100% (active).

As for `COc1cc(NC(=O)Nc2ccc([N+](=O)[O-])cc2OC)c(OC)cc1Cl`, the growth inhibition is 87% (active).

As to `COc1cc(C)nc2ccc(NC(=O)Nc3ccc4nc(C)cc(OC)c4c3)cc12`, the growth inhibition was 102% (active).

`CC(C)C[C@H](NC(=O)c1cccc(F)c1)C(=O)N[C@H](/C=N/NC(=O)c1ccccc1)CCc1ccccc1`: the growth inhibition is 93% (active).

Regarding `Nc1ccn([C@@H]2O[C@H](COC(c3ccccc3)(c3ccccc3)c3ccccc3)[C@@H](O)[C@@H]2O)c(=O)n1`, the growth inhibition was 93% (active).

For the compound `N#Cc1ccc2c(c1)CCN(CCC1CCC(NC(=O)c3cc4ccc(Cl)cc4[nH]3)CC1)C2` (stereo not drawn), the growth inhibition was 103% (active).

`Cc1cccc(-c2nc(Nc3ccncc3)c3ccc([N+](=O)[O-])cc3n2)n1`: the growth inhibition was 87% (active).

Turning to `CC(C)C[C@H](NC(=O)c1ccc(OCCN2CCOCC2)cc1)C(=O)N[C@H](/C=N/NC(=O)OC(C)(C)C)CCc1ccccc1`, the growth inhibition is 96% (active).

Consider `CC(C)CCNC(=O)C1Cc2c([nH]c3cc(Br)ccc23)C2(CCN(Cc3ccccc3)CC2)N1` (stereo not drawn), for which the growth inhibition was 96% (active).

In the case of `O=C(/C=C/c1ccc(Cl)c(Cl)c1)N1CCN(C(=O)Nc2ccc(F)c(Cl)c2)CC1`, the growth inhibition was 97% (active).

Take `COc1ccc(CCN2CC[C@H](Nc3nc(-c4ccc(F)c(F)c4)nc4ccccc34)C2)cc1S(N)(=O)=O`: the growth inhibition is 99% (active).

In the case of `O=[N+]([O-])c1cccc(NC(=S)N2CCCN(Cc3ccc(F)cc3F)CC2)c1`, the growth inhibition is 99% (active).

Consider `N#Cc1ccc(NC(=NC2CCCc3ccccc32)Nc2ccc(-c3ccccc3)cc2)c(O)c1` (stereo not drawn), for which the growth inhibition was 99% (active).

As for `Fc1cccc(COc2ccc(-n3ccc4c(NCCCn5ccnc5)ncnc43)cc2Cl)n1`, the growth inhibition is 87% (active).

For the compound `Cc1ccc(Nc2nccc(Nc3ccc4c(C)[nH]nc4c3)n2)cc1F`, the growth inhibition was 95% (active).

As to `CCCC(CC)n1ccc2c3c(N)nc(N)nc3ccc21` (stereo not drawn), the growth inhibition was 94% (active).

Consider `COc1ccc2nccc([C@@H](O)CN3CCC(NC(=O)c4ccc(Cl)c([N+](=O)[O-])c4)CC3)c2c1`, for which the growth inhibition was 88% (active).

Regarding `COc1ccc2nc(C)cc(Nc3ccc(Oc4ccc5ccccc5c4)c(Cl)c3)c2c1`, the growth inhibition was 102% (active).

`Cc1cc(F)ccc1Nc1nc(N(C)c2ccccc2)c2cc(OCCCN(C)C)ccc2n1`: the growth inhibition is 100% (active).

As to `O=[N+]([O-])c1cc2c(cc1C=NNc1nc(Nc3ccccc3)nc(Nc3ccccc3)n1)OCO2`, the growth inhibition was 98% (active).

`Cn1c(=O)c2nc(-c3ccc(Cl)cc3)nnc2n(CCCC#N)c1=O`: the growth inhibition is 99% (active).

With `CCOC(=O)c1c(-c2ccccc2)[nH]c2c(sc3ccccc32)c1=O`, the growth inhibition is 97% (active).

In the case of `CCCC1N=C(N)N=C(N)N1c1cccc(C(F)(F)F)c1` (stereo not drawn), the growth inhibition is 95% (active).

As for `Cc1cccc(CNc2nc(C)cc(N[C@@H](Cc3ccccc3)C(=O)NCCOc3ccccc3)n2)c1`, the growth inhibition is 93% (active).

Turning to `Fc1ccc(Nc2ccnc3cc(-c4ccc(CNCCN5CCOCC5)o4)ccc23)c(Cl)c1`, the growth inhibition was 100% (active).

Consider `CCNc1cc(C(=O)N[C@@H](Cc2ccccc2)[C@H](O)CNC2CCC(C(C)(C)C)CC2)cc(N2CCCC2=O)c1` (stereo partly drawn), for which the growth inhibition is 98% (active).

Consider `Cc1ccc(-c2nnc(-c3ccc(C(=O)NC4CCN(Cc5ccc(C#N)cc5)CC4)cc3)o2)cc1Br`, for which the growth inhibition was 91% (active).

Take `O=C(Nc1cc(F)cc(F)c1)N1CCOC(CCN2CCC3(CCc4ccccc43)CC2)(c2ccc(Cl)c(Cl)c2)C1` (stereo not drawn): the growth inhibition is 100% (active).

For `CCCC(CNCc1cccc(I)c1)CNc1cc(=O)c2ccccc2[nH]1` (stereo not drawn), the growth inhibition was 100% (active).

In the case of `COc1ccc2nccc([C@@H](O)CN3CC[C@H](NCc4nc5c(cc4F)SCC(=O)N5)[C@H](F)C3)c2c1`, the growth inhibition was 95% (active).

Take `Cc1ccc(F)c(C(=O)Nc2cccc(-c3nn4ccccc4c3-c3ccnc(Nc4cccc(F)c4)n3)c2)c1F`: the growth inhibition was 98% (active).

With `Cc1cc(C(=O)OCC(N)=O)c(C)n1-c1ccc(F)cc1`, the growth inhibition was 97% (active).

`Cc1cccc2[nH]c(-c3ccc(-c4cccc(CNCCN(C)C)c4)cc3)nc12`: the growth inhibition is 102% (active).

As to `CNC(=O)c1ccccc1Nc1nc(Nc2cccnc2)ncc1C`, the growth inhibition was 93% (active).

Consider `CCCOc1ccc(C(F)(F)F)cc1NC(=O)c1nc2nc(C)cc(C)n2n1`, for which the growth inhibition is 90% (active).

For the compound `COc1ccc2ncc(F)c(CCN3C[C@H](CNCc4ccc5oc(=O)ccc5c4)[C@H](O)C3)c2n1`, the growth inhibition was 89% (active).

On to `CC(Oc1ccc(Cl)cc1)C(=O)Nc1cc(C(F)(F)F)ccc1-n1cncn1` (stereo not drawn), for which the growth inhibition is 99% (active).

Take `Cc1ncc(CN2CCC(C(=O)Nc3ccc(-c4nc5ccccc5o4)cc3)CC2)s1`: the growth inhibition was 82% (active).

Consider `CC(C)(CNC(=O)[C@@H]1CCCN(CCOc2ccc(Cl)cc2)C1)c1nc(-c2ccc(Cl)c(O)c2)c(-c2ccncc2)[nH]1`, for which the growth inhibition was 92% (active).
